We go through 25 molecules from ChEMBL document CHEMBL4296182, “CO-ADD screening of NIH NCI Diversity Set V”.

For part of these data: Potency and affinity values are given separately.

One assay relates to Staphylococcus aureus. As to the kind of experiment: Antibacterial activity against Staphylococcus aureus MRSA ATCC 43300 (CO-ADD:GP_020); MIC in CAMBH media using NBS plates, by Resazurin F(560/590). The class given is functional. The settings on record: Concentration 20 uM, ASSAY_TEST Inhibition of Bacterial Growth, detection method Resazurin, Fluorescence (ex560/em590), MEDIA CAMHB, plate type 384well, CORNING #3640, time 18 hr.

For the next assay, the system named is Acinetobacter baumannii. The assay can be described thus: Antibacterial activity against Acinetobacter baumannii ATCC 19606 (CO-ADD:GN_034); MIC in CAMBH media using NBS plates, by Resazurin F(560/590). The class given is functional. The conditions noted are these: Concentration 20 uM, ASSAY_TEST Inhibition of Bacterial Growth, detection method Resazurin, Fluorescence (ex560/em590), MEDIA CAMHB, plate type 384well, CORNING #3640, time 18 hr. (The colour change of resazurin is a common sign of viable cells or microbes.)

The next assay deals with Escherichia coli. As to the kind of experiment: Antibacterial activity against Escherichia coli ATCC 25922 (CO-ADD:GN_001); MIC in CAMBH media using NBS plates, by Resazurin F(560/590). The format is functional. The settings on record: Concentration 20 uM, ASSAY_TEST Inhibition of Bacterial Growth, detection method Resazurin, Fluorescence (ex560/em590), MEDIA CAMHB, plate type 384well, CORNING #3640, time 18 hr.

The test system of another assay is Klebsiella pneumoniae. The settings on record: Concentration 20 uM; ASSAY_TEST Inhibition of Bacterial Growth; detection method Absorption (OD600); MEDIA CAMHB; plate type 384well; NBS; CORNING #3640; time 18 hr.
The test system of another assay is Candida albicans. The conditions noted are these: 20 µM.
The test system of another assay is Cryptococcus neoformans. The settings on record: Concentration 20 uM; ASSAY_TEST Inhibition of Fungal Growth; detection method Resazurin; Absorption (OD600-OD570); plate type 384well; NBS; CORNING #3640.

What is called Inhibition is the change of the read-out against control, counted positive when it falls. On to `CC1=CN2C(c3cccc([N+](=O)[O-])c3)=NON(c3ccc(C)cn3)C2C=C1` (stereo not given), for which the Inhibition was 16.79% in the assay with Staphylococcus aureus; -11.84% in the assay on Acinetobacter baumannii; 19.37% with Escherichia coli; 7.72% in the assay with Klebsiella pneumoniae; 17.2% in the assay on Candida albicans; 0.26% in the assay with Cryptococcus neoformans.

For `COc1ccc(NC(=O)CC(C)=O)c(OC)c1`, the Inhibition in the assay with Staphylococcus aureus is 5.13%; in the assay with Acinetobacter baumannii, -8.6%; in the assay with Escherichia coli, 1.4%; with Klebsiella pneumoniae it was 22.3%; with Candida albicans it was 0.23%; with Cryptococcus neoformans, -3.01%.

For the molecule `Sc1nccn1-c1ccccc1Cl`, the Inhibition was 5.33% in the assay on Staphylococcus aureus; 14.25% with Acinetobacter baumannii; -3.3% in the assay on Escherichia coli; 6.92% in the assay on Klebsiella pneumoniae; 3.82% in the assay with Candida albicans; -5.04% in the assay with Cryptococcus neoformans.

For `O=C1OC(CN(Cc2ccccc2)Cc2ccccc2)CN1/N=C/c1ccc([N+](=O)[O-])o1` (stereo not given), the Inhibition is -19.95% in the assay on Staphylococcus aureus; -14.51% in the assay with Acinetobacter baumannii; 10.29% in the assay on Escherichia coli; 6.15% in the assay on Klebsiella pneumoniae; 10.5% in the assay on Candida albicans; -4.47% in the assay with Cryptococcus neoformans.

As to `O=C(c1cccnc1)c1cc(-c2ccccn2)c(=O)n2ccccc12`, the Inhibition was 15.83% with Staphylococcus aureus; 5.57% in the assay on Acinetobacter baumannii; 12.26% with Escherichia coli; 7.21% in the assay on Klebsiella pneumoniae; 0.65% with Candida albicans; -7.13% with Cryptococcus neoformans.

Take `O=C1COc2c1ccc(O)c2O`: the Inhibition in the assay with Staphylococcus aureus is 0.46%; in the assay with Acinetobacter baumannii, -23.14%; with Escherichia coli, 5.49%; with Klebsiella pneumoniae, 7.13%; in the assay on Candida albicans, 0.16%; with Cryptococcus neoformans, -9.43%.

`CC1=CC2(C)NC(=O)C(C)C12` (stereo not given): the Inhibition in the assay on Staphylococcus aureus was 9.76%; in the assay on Acinetobacter baumannii it was -10.3%; with Escherichia coli, 6.64%; with Klebsiella pneumoniae it was 6.26%; with Candida albicans, -0.72%; in the assay on Cryptococcus neoformans, -9.55%.

For `Br.C=CC1CN2CCC1CC2C(O)c1ccnc2ccc(OC)cc12` (stereo not given), the Inhibition was -3.41% in the assay on Staphylococcus aureus; 0.49% in the assay on Acinetobacter baumannii; 16.29% with Escherichia coli; 15.08% in the assay on Klebsiella pneumoniae; -0.01% with Candida albicans; 7.91% in the assay with Cryptococcus neoformans.

As to `Cc1cc(N2CCOCC2)nc(N2CCOCC2)n1`, the Inhibition in the assay on Staphylococcus aureus is 0.14%; in the assay on Acinetobacter baumannii, -0.73%; in the assay on Escherichia coli, 6.71%; with Klebsiella pneumoniae, 4.64%; in the assay with Candida albicans, 1.08%; in the assay on Cryptococcus neoformans it was -7.95%.

On to `CC(=O)[C@H]1CC[C@H]2[C@@H]3CCC4=CC(=O)CC[C@]4(C)[C@@]3(F)[C@@H](O)C[C@]12C`, for which the Inhibition in the assay with Staphylococcus aureus is 0.89%; with Acinetobacter baumannii, -16.68%; in the assay with Escherichia coli, 9.76%; with Klebsiella pneumoniae, 7.06%; in the assay with Candida albicans, 0.8%; in the assay with Cryptococcus neoformans, -7.75%.

With `CCCCCC(=O)N1CCCC1`, the Inhibition in the assay on Staphylococcus aureus was 12.42%; with Acinetobacter baumannii it was -13.64%; with Escherichia coli it was 4.47%; in the assay with Klebsiella pneumoniae, 10.8%; with Candida albicans it was 0.29%; in the assay with Cryptococcus neoformans it was -1.54%.

With `O=C(Nc1ccc(Cl)c(Cl)c1)Nc1ccccc1O`, the Inhibition was -10.29% with Staphylococcus aureus; 0.1% in the assay on Acinetobacter baumannii; -13.39% in the assay with Escherichia coli; 5.08% in the assay on Klebsiella pneumoniae; 3.05% with Candida albicans; 15.14% in the assay with Cryptococcus neoformans.

In the case of `N#Cc1cc(-c2ccccc2)[nH]c1-c1nccc2ccccc12`, the Inhibition with Staphylococcus aureus is -0.89%; with Acinetobacter baumannii, -11.99%; with Escherichia coli it was 7.81%; in the assay on Klebsiella pneumoniae, 10.89%; with Candida albicans it was 17.5%; with Cryptococcus neoformans, -6.55%.

For `CCOC(=O)C(=O)Cc1nc2ccccc2s1`, the Inhibition with Staphylococcus aureus is 2.9%; in the assay with Acinetobacter baumannii, -6.12%; with Escherichia coli it was 10.05%; with Klebsiella pneumoniae it was 6.52%; in the assay with Candida albicans it was 16%; in the assay with Cryptococcus neoformans, -6.27%.

Regarding `Nc1cc([N+](=O)[O-])ccc1Nc1ccc(O)cc1`, the Inhibition was -9.75% in the assay with Staphylococcus aureus; -11.21% with Acinetobacter baumannii; 0.26% with Escherichia coli; 0.39% in the assay with Klebsiella pneumoniae; 3.23% in the assay on Candida albicans; -0.22% with Cryptococcus neoformans.

Regarding `C(=C\c1ccccn1)/c1ccccn1`, the Inhibition in the assay with Staphylococcus aureus is -7.74%; with Acinetobacter baumannii, -5.17%; with Escherichia coli, -19.26%; in the assay with Klebsiella pneumoniae, 9.47%; in the assay with Candida albicans it was 4.3%; with Cryptococcus neoformans, 26.47%.

Take `c1ccc(-c2ccc(-c3nccc4ccccc34)[nH]2)cc1`: the Inhibition in the assay on Staphylococcus aureus was -4.96%; with Acinetobacter baumannii, -13.85%; in the assay with Escherichia coli it was 6.1%; with Klebsiella pneumoniae, 4.74%; in the assay with Candida albicans, 14%; with Cryptococcus neoformans, -7.81%.

Take `O=S(=O)(O)c1ccc(/N=N/c2ccccc2)cc1`: the Inhibition in the assay with Staphylococcus aureus was -3.11%; in the assay on Acinetobacter baumannii it was 7.18%; in the assay with Escherichia coli it was 5.47%; in the assay on Klebsiella pneumoniae, 7.84%; with Candida albicans it was 2.54%; in the assay on Cryptococcus neoformans it was -15.64%.

Turning to `CC(=O)[C@H]1CC[C@H]2[C@@H]3CCC4=CC(=O)C=C[C@]4(C)[C@H]3C(=O)C[C@]12C`, the Inhibition was 11.15% with Staphylococcus aureus; -7.04% with Acinetobacter baumannii; -4.55% in the assay with Escherichia coli; 23.74% in the assay with Klebsiella pneumoniae; 4.8% in the assay with Candida albicans; -6.32% with Cryptococcus neoformans.

With `NCC(=O)Nc1ccc(Cl)cc1C(=O)c1ccc[nH]1`, the Inhibition in the assay with Staphylococcus aureus was -7.1%; in the assay with Acinetobacter baumannii it was -14.48%; in the assay with Escherichia coli, 6.3%; in the assay with Klebsiella pneumoniae it was 6.27%; in the assay with Candida albicans, 1.44%; in the assay on Cryptococcus neoformans it was -13.13%.

`COc1ccc(NC(=O)c2cc3ccc4c5ccccc5[nH]c4c3cc2O)cc1`: the Inhibition in the assay on Staphylococcus aureus is 16.09%; in the assay with Acinetobacter baumannii, 5.56%; in the assay on Escherichia coli it was 1.69%; with Klebsiella pneumoniae it was 7.19%; with Candida albicans, -5.12%; in the assay with Cryptococcus neoformans, 1.29%.

For the molecule `CC1(C)c2ccccc2-c2nc3ccccc3cc2C1O` (stereo not given), the Inhibition was 15.31% in the assay on Staphylococcus aureus; 7.67% in the assay on Acinetobacter baumannii; -1.43% in the assay on Escherichia coli; 14.38% with Klebsiella pneumoniae; 9.47% in the assay with Candida albicans; -10.94% in the assay on Cryptococcus neoformans.

On to `Cc1cc(=O)[nH]c(N)n1`, for which the Inhibition in the assay on Staphylococcus aureus is 9.55%; with Acinetobacter baumannii, -6.26%; with Escherichia coli, 2.4%; in the assay on Klebsiella pneumoniae, 1.73%; with Candida albicans it was 3.77%; in the assay on Cryptococcus neoformans, -0.62%.

For the molecule `CN(C)c1ccc(/C=C2/C=C(c3ccc4c(c3)CCCC4)OC2=O)cc1`, the Inhibition is 19.91% in the assay with Staphylococcus aureus; -7.24% with Acinetobacter baumannii; 16.55% in the assay on Escherichia coli; 6.65% with Klebsiella pneumoniae; 4.35% with Candida albicans; 1.53% with Cryptococcus neoformans.

As to `Cc1cc(N(C)C)ccc1/N=N/c1ccc2ncccc2c1`, the Inhibition was 1.18% in the assay with Staphylococcus aureus; -8.44% in the assay on Acinetobacter baumannii; 5.41% in the assay with Escherichia coli; 5.32% with Klebsiella pneumoniae; 3.26% in the assay on Candida albicans; -12.5% with Cryptococcus neoformans.
